This is part of a sample that, as a whole, favours compounds with a hit. Of some 83,000 tested, about 20% had one in any assay.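 Compound tested at a single concentration for 48 hours in 96-well plates; a percent growth value below 10 was scored as active.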 Unmarked numbers belong to inactive results. Active and inactive are the calls of the source.

Data on ten compounds can be found in PubChem BioAssay (NCI).

Common to all, as to assay: NCI-60 one-dose screen, 48 h (100 = growth as untreated, 0 = no growth, -100 = all killed)
The test system of one assay is SR leukemia. The settings on record: 10 µM unless noted.
The subject of the next assay is RPMI-8226 leukemia. The settings on record: 10 µM unless noted.
The subject of the next assay is OVCAR-8 ovarian. The settings on record: 10 µM unless noted.
The test system of another assay is SK-OV-3 ovarian. The conditions noted are these: 10 µM unless noted.
In a further assay the test system is IGROV1 ovarian. The settings on record: 10 µM unless noted.
Another assay deals with OVCAR-3 ovarian. The settings on record: 10 µM unless noted.
In the next assay the test system is HS 578T breast. The settings on record: 10 µM unless noted.
In a further assay the test system is T-47D breast. The settings on record: 10 µM unless noted.
For a further assay, the system named is BT-549 breast. The conditions noted are these: 10 µM unless noted.
The test system of another assay is MDA-MB-435 melanoma. The settings on record: 10 µM unless noted.
The subject of another assay is SW-620 colon. The conditions noted are these: 10 µM unless noted.
Another assay concerns MCF7 breast. The settings on record: 10 µM unless noted.
The next assay concerns HCT-116 colon. The conditions noted are these: 10 µM unless noted.
Another assay concerns HCC-2998 colon. The conditions noted are these: 10 µM unless noted.
The next assay has as its system KM12 colon. The settings on record: 10 µM unless noted.
The test system of the next assay is OVCAR-5 ovarian. The settings on record: 10 µM unless noted.
In another assay the test system is OVCAR-4 ovarian. The settings on record: 10 µM.
The subject of another assay is NCI/ADR-RES ovarian. The conditions noted are these: 10 µM unless noted.

Consider `c1coc2occoc=2o1`, for which the growth in the assay with SR leukemia is 114%; with RPMI-8226 leukemia, 100%; in the assay with OVCAR-8 ovarian, 107%; in the assay on SK-OV-3 ovarian, 99.6%; in the assay with IGROV1 ovarian, 109%; with OVCAR-3 ovarian, 103%. For the same compound, the growth in the assay on HS 578T breast was 104%; with T-47D breast, 98%; with BT-549 breast, 104%; with MDA-MB-435 melanoma, 102%; with SW-620 colon, 110%; in the assay on MCF7 breast, 104%. The growth is 109% in the assay on HCT-116 colon, 108% with HCC-2998 colon and 106% with KM12 colon.
Consider `O=C(NCc1ccc(Cn2c(=O)sn(-c3ccccc3)c2=O)cc1)OCc1ccc2c(Br)cc(Br)c(O)c2n1`, for which the growth in the assay with SR leukemia was 4.62% (active); with RPMI-8226 leukemia, -17.7% (active); in the assay on OVCAR-5 ovarian, -62.7% (active); with OVCAR-4 ovarian, -52.9% (active); in the assay with SK-OV-3 ovarian, 55.2%; in the assay on OVCAR-3 ovarian, -90.9% (active). Also, the growth with HS 578T breast is -1.98% (active); with NCI/ADR-RES ovarian, -1.25% (active); in the assay with T-47D breast it was -49.8% (active); in the assay with MDA-MB-435 melanoma, -77.6% (active); with SW-620 colon, -50.2% (active); with MCF7 breast it was -29% (active). Moreover, the growth is -71.8% (active) with HCT-116 colon, -80% (active) in the assay on HCC-2998 colon and -61.8% (active) in the assay on KM12 colon.
Regarding `Nn1c(Nc2ccc(S(=O)(=O)Nc3ncccn3)cc2)nnc(/C=C/c2c(O)ccc3ccccc23)c1=O`, the growth in the assay with SR leukemia is 89.7%; in the assay with RPMI-8226 leukemia, 72.4%; in the assay on OVCAR-4 ovarian it was 75.8%; with SK-OV-3 ovarian it was 84.2%; in the assay on IGROV1 ovarian it was 82.9%; in the assay on OVCAR-3 ovarian, 80.1%. The growth in the assay with HS 578T breast was 94.9%; in the assay on NCI/ADR-RES ovarian it was 94.6%; in the assay on T-47D breast, 70.9%; in the assay with MDA-MB-435 melanoma, 95.2%; in the assay with MCF7 breast, 76.6%; with HCT-116 colon, 89.9%. Also, the growth in the assay on HCC-2998 colon was 114%; in the assay on KM12 colon, 82.9%.
In the case of `C=CCCCCOc1ccccc1-c1cnc(OCCCCC=C)n1C`, the growth in the assay on SR leukemia was 30.7%; in the assay with RPMI-8226 leukemia, 80.8%; with OVCAR-5 ovarian it was 95.2%; in the assay on OVCAR-4 ovarian, 97.9%; in the assay on SK-OV-3 ovarian, 75%; with IGROV1 ovarian, 62.9%. The growth in the assay on OVCAR-3 ovarian is 51.3%; with HS 578T breast, 66.4%; with NCI/ADR-RES ovarian, 30.4%; with T-47D breast, 61.9%; in the assay with BT-549 breast, 96.8%; in the assay on SW-620 colon it was 30.8%. Also, the growth in the assay on MCF7 breast was 42.2%; with HCT-116 colon, 61%; in the assay with HCC-2998 colon, 61.1%; with KM12 colon it was 38.4%.
Take `COc1cc2c(cc1OCCCCCOc1ccc(-n3c(C)nc4ccccc4c3=O)cc1)N=C[C@@H]1CCCN1C2=O`: the growth is -25.4% (active) with SR leukemia; -35% (active) in the assay on RPMI-8226 leukemia; 10.5% with OVCAR-5 ovarian; -27.8% (active) with OVCAR-4 ovarian; -0.258% (active) in the assay with SK-OV-3 ovarian; -28.7% (active) in the assay on IGROV1 ovarian. Further, the growth in the assay with OVCAR-3 ovarian was -15.8% (active); in the assay on NCI/ADR-RES ovarian, -14.6% (active); in the assay with T-47D breast, -7.89% (active); with BT-549 breast, -89.2% (active); in the assay on MDA-MB-435 melanoma, -58.1% (active); in the assay on SW-620 colon it was -13.8% (active). The growth in the assay on MCF7 breast is -53.6% (active); in the assay on HCT-116 colon, 0.749% (active); in the assay on HCC-2998 colon it was -61.7% (active); in the assay with KM12 colon, -45.7% (active).
Regarding `COC(=O)[C@H](CC(C)C)NC(=O)NC(=O)NC(=O)CI`, the growth with SR leukemia is -51% (active); in the assay on RPMI-8226 leukemia, 61.6%; with OVCAR-5 ovarian, 86.9%; in the assay on OVCAR-4 ovarian, 59%; in the assay with SK-OV-3 ovarian it was 92.4%; in the assay with IGROV1 ovarian, 62%. The growth is 92.2% in the assay with NCI/ADR-RES ovarian; 17.3% with T-47D breast; 72.7% in the assay on MDA-MB-435 melanoma; -51.5% (active) with SW-620 colon; 33.2% in the assay with MCF7 breast; 50% in the assay with HCT-116 colon. Besides, the growth in the assay with HCC-2998 colon is 91.9%; in the assay with KM12 colon it was 94.1%.
As to `COc1cc(OC)cc(C(=O)Nc2cc(-c3cccnc3)nc(NCCCN3CCOCC3)n2)c1`, the growth is 57.9% in the assay with SR leukemia; 79.1% in the assay on RPMI-8226 leukemia; 100% in the assay on OVCAR-5 ovarian; 117% in the assay with OVCAR-4 ovarian; 93.9% in the assay on SK-OV-3 ovarian; 97.4% in the assay with IGROV1 ovarian. The growth is 105% with OVCAR-3 ovarian; 69% in the assay on HS 578T breast; 95.4% with NCI/ADR-RES ovarian; 72.8% with T-47D breast; 102% in the assay on MDA-MB-435 melanoma; 99.9% in the assay on SW-620 colon. Besides, the figures for the growth with HCT-116 colon, with HCC-2998 colon and in the assay on KM12 colon were 89.2%, 123% and 104%, respectively.
For the compound `CC(C)C1=NOC(=O)C1=Cc1cn(-c2ccccc2)nc1-c1ccc(Br)cc1`, the growth is -23.1% (active) in the assay with SR leukemia; -29.6% (active) with RPMI-8226 leukemia; 100% with OVCAR-5 ovarian; 98.8% in the assay on OVCAR-4 ovarian; 99.9% in the assay on SK-OV-3 ovarian; 85.4% in the assay with OVCAR-3 ovarian. Further, the growth is 70.4% in the assay with HS 578T breast; 101% in the assay with NCI/ADR-RES ovarian; 74.8% with T-47D breast; 119% in the assay on BT-549 breast; 71.3% in the assay with MDA-MB-435 melanoma; 57.7% with SW-620 colon. The growth in the assay on HCT-116 colon is 64.2%; in the assay on HCC-2998 colon it was 76.2%.
As for `CC1=CC[C@@H]2C(C)(C)[C@@H](O)CC[C@@]2(C)[C@@H]1COc1ccc2ccc(=O)oc2c1`, the growth with SR leukemia is 71.5%; with RPMI-8226 leukemia it was 19.8%; in the assay on OVCAR-5 ovarian, 98%; with OVCAR-4 ovarian, 31%; in the assay with HS 578T breast, 44.2%; in the assay on NCI/ADR-RES ovarian, 17.5%. Besides, the growth in the assay on T-47D breast was -10.1% (active); with BT-549 breast it was 18%; in the assay on MDA-MB-435 melanoma it was 77.6%; in the assay with SW-620 colon, 79.2%; in the assay with MCF7 breast, 77.8%; with HCT-116 colon it was 44.6%. For the same compound, the growth is 88% with HCC-2998 colon and 40.4% with KM12 colon.
`CCOC(=O)c1nn(C2CCCCO2)c2ccc(NC(=O)CN3CCCC3)cc12` (stereo unspecified): the growth was 103% in the assay with SR leukemia; 101% in the assay with OVCAR-8 ovarian; 99.1% in the assay on OVCAR-5 ovarian; 99.4% with OVCAR-4 ovarian; 102% with IGROV1 ovarian; 109% in the assay on OVCAR-3 ovarian. For the same compound, the growth in the assay with HS 578T breast is 95.4%; in the assay with NCI/ADR-RES ovarian it was 103%; in the assay on T-47D breast, 102%; with MDA-MB-435 melanoma it was 102%; in the assay with MCF7 breast it was 95.9%; in the assay on HCC-2998 colon, 101%. Further, the growth with KM12 colon was 103%.
